# Measured values from PubChem BioAssay.
# Where “and” joins values, the source holds several entries; their conditions need not be identical. Equal values may be shown once. For part of these data: Results with a measured potency or affinity are listed apart. Calls of active or inactive are those of the source.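 The calls were made as follows, unless noted: active = dose-response curve with midpoint inside the tested range, moderate steepness, significant amplitude and little compound fluorescence or bead-attachment interference; inactive = the rest.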
# Legend:
# [1] = target: Cell division control protein 42 homolog (Homo sapiens) (UniProt P60953); test: wildtype Cdc42 GTP-binding inhibitors, dose response, biochemical, multiplex bead flow cytometry, Bodipy-FL-GTP (AID 1334;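 active = fitted half-maximal concentration within the tested range, moderate curve steepness, significant signal drop, and little compound fluorescence or bead-linkage interference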); conditions: bead-based flow cytometry, Bodipy-FL-GTP binding to GST-Cdc42; at 100 µM (top of the series) unless noted
# [2] = target: GTPase HRas (Homo sapiens) (UniProt P01112); test: inhibitors of GTP binding to wildtype Ras, dose response, biochemical, multiplex bead flow cytometry (AID 1335;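 active = fitted half-maximal concentration within 10 nM to 100 µM, steepness 0.5 to 2, significant signal drop, low assay interference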); conditions: bead-based flow cytometry, Bodipy-GTP binding to GST-Ras; at 100 µM (top of the series) unless noted
# [3] = test system: Ras-related protein Rab-7a (dog), GTP binding; test: Rab7 GTP binding inhibitors, potency, dose response, biochemical, wildtype, multiplex bead flow cytometry (AID 1336; call rule not given here)
# [4] = target: Ras-related C3 botulinum toxin substrate 1 (Homo sapiens) (UniProt P63000); test: wildtype Rac1 GTP binding inhibitors, dose response, biochemical, multiplex bead flow cytometry (AID 1340;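 active = dose curve with midpoint inside tested range, moderate steepness, plateau gap beyond fit error, low compound glow and bead-link interference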); conditions: GST-Rac1 beads, Bodipy-FL-GTP binding; at 100 µM (top of the series) unless noted
# [5] = target: GTPase HRas (Homo sapiens) (UniProt P01112); test: activated Ras mutant GTP binding inhibitors, dose response, biochemical, multiplex bead flow cytometry (AID 1341);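 also: GST-tagged constitutively activated Ras mutant immobilized on beads and multiplexed with other GTPases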
# [6] = target: Cell division control protein 42 homolog (Homo sapiens) (UniProt P60953); test: activated mutant Cdc42 GTP-binding inhibitors, dose response, biochemical, multiplex bead flow cytometry, Bodipy-FL-GTP (AID 1333;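 active = fitted half-maximal concentration within the tested dose range, moderate curve steepness, a statistically real signal drop, and little compound fluorescence or tag-binding interference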)
# [7] = RPL19A-GFP modulators, yeast TOR pathway, confirmation, cell-based, S. cerevisiae, flow cytometry, cherry picks, mother/daughter gates (AID 2270;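 active = GFP response below 50% of the DMSO control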); conditions: S. cerevisiae RPL19A-GFP strain, 3 h, at 10 µM, stronger effect = lower value, 100 = same GFP as DMSO wells
# [8] = LAP4-GFP expression modulators in yeast, confirmation, cell-based, cherry picks, flow cytometry, mother/daughter gates (AID 2271;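 active = GFP response above 150% of the DMSO control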;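 also: ratio of sample to DMSO plate mean so 100% equals DMSO level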); conditions: S. cerevisiae LAP4-GFP strain, 3 h, at 10 µM, stronger effect = higher value, 100 means same as DMSO control
# [9] = modulators of MEP2-GFP levels in yeast, confirmation, S. cerevisiae, flow cytometry GFP, cherry picks (AID 2272;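 active = GFP response above 150% of the DMSO control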;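 also: ratio of well signal to plate DMSO mean so 100% equals DMSO level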); conditions: S. cerevisiae MEP2-GFP strain, 3 h, at 10 µM, stronger effect = higher value
# [10] = AGP1-GFP expression modulators, hit retest, confirmation, cell-based, flow cytometry, S. cerevisiae, cherry picks (AID 2273;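 active = GFP response above 150% of the DMSO level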;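 also: median GFP channel fluorescence over the whole cell population gate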); conditions: S. cerevisiae AGP1-GFP strain, 3 h, at 10 µM
# [11] = modulators of CIT2-GFP expression in yeast, confirmation, S. cerevisiae, GFP fusion, cherry picks, mother/daughter gates (AID 2274;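 active = GFP response above 150% of the DMSO level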); conditions: S. cerevisiae CIT2-GFP strain, flow cytometry, 3 h, at 10 µM, stronger effect = higher value
# [12] = measured here: daughter cell gate
# [13] = measured here: mother cell gate
# Sequence of GTPase HRas (Homo sapiens) (P01112 whole entry, looked up): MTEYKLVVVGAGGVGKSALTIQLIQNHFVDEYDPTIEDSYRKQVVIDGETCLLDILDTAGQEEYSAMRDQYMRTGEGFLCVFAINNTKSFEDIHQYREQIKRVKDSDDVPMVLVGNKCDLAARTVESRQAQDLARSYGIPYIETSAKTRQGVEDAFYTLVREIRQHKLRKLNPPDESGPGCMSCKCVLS
# Sequence of Cell division control protein 42 homolog (Homo sapiens) (P60953 whole entry, looked up): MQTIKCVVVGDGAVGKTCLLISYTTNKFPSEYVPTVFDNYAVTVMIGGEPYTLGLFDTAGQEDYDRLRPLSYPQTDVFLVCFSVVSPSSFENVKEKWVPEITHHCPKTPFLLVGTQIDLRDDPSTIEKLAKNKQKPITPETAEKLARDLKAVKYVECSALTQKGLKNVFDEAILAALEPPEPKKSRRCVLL
smiles,measurement,setting,value
COc1cccc(NC(=O)COC(=O)/C=C/c2ccc(Cl)cc2Cl)c1,"fluorescence, percent of control (lower = inhibition)",[1],48.4%
same,"GTP binding, percent of control",[2],62%
same,outcome,[3],inactive
same,"GTP binding signal, raw median fluorescence (lower = inhibition) (MCF (arbitrary fluorescence units))",[4],180
same,outcome,[5],inactive
CCCS(=O)(=O)c1nnnn1-c1cccc(OC)c1,outcome,[6],inactive
same,"GTP binding, percent of control",[2],71.2%
same,outcome,[3],inactive
same,"GTP binding signal, raw median fluorescence (lower = inhibition) (MCF (arbitrary fluorescence units))",[4],230
same,outcome,[5],inactive
same,GFP response vs DMSO,[7],87.7% (inactive)
same,GFP response vs DMSO,[7]; [12],84.6%
same,GFP response vs DMSO,[7]; [13],83.9%
same,GFP response relative to DMSO,[8],176% (active)
same,GFP response relative to DMSO,[8]; measured here: daughter cell gate response,154%
same,GFP response relative to DMSO,[8]; measured here: mother cell gate response,178%
same,GFP response vs DMSO,[9],119% (inactive)
same,"GFP response, % of DMSO",[10],106% (inactive)
same,"GFP response, % of DMSO",[11],74.8% (inactive)
same,"GFP response, % of DMSO",[11]; [12],74.6%
same,"GFP response, % of DMSO",[11]; [13],65.8%
Cc1cc(C(=O)Oc2ccccc2C(=O)O)c(C)o1,outcome,[6],inactive
same,"fluorescence, percent of control (lower = inhibition)",[1],61.1%
same,outcome,[5],inactive
O=C(O)c1ccccc1Oc1ccccc1,outcome,[6],inactive
same,"fluorescence, percent of control (lower = inhibition)",[1],83.7%
same,"GTP binding, percent of control",[2],100%
same,"GTP binding signal, raw median fluorescence (lower = inhibition) (MCF (arbitrary fluorescence units))",[4],65
same,outcome,[5],inactive
CCOC(=O)CN(C(=O)CSc1nnc2c(n1)[nH]c1ccc(OC)cc12)c1ccc(F)cc1,outcome,[6],inactive
same,"fluorescence, percent of control (lower = inhibition)",[1],47.9%
same,"GTP binding, percent of control",[2],58.9%
same,outcome,[3],inactive
same,outcome,[5],inactive
S=C(Nc1ccc(Oc2ccccc2)cc1)NC1CCCCC1,outcome,[6],inactive
same,"GTP binding, percent of control",[2],62.2%
same,outcome,[3],inactive
same,"GTP binding signal, raw median fluorescence (lower = inhibition) (MCF (arbitrary fluorescence units))",[4],205
same,outcome,[5],inactive
COc1ccc(-c2nnc(SCC(=O)c3cccs3)o2)cc1,outcome,[6],inactive
same,"fluorescence, percent of control (lower = inhibition)",[1],94.6%
same,"GTP binding, percent of control",[2],141%
same,outcome,[3],inactive
same,outcome,[5],inactive
CCn1nc(C(=O)OCC(=O)c2cc(C)n(Cc3cccs3)c2C)c2ccccc2c1=O,outcome,[6],inactive
same,"fluorescence, percent of control (lower = inhibition)",[1],46.9%
same,"GTP binding, percent of control",[2],64.2%
same,outcome,[3],inactive
same,outcome,[5],inactive
COc1ccccc1NCc1sc(C(=O)O)cc1C,outcome,[6],inactive
same,"fluorescence, percent of control (lower = inhibition)",[1],64.9%
same,"GTP binding, percent of control",[2],86.4%
same,outcome,[3],inactive
same,outcome,[5],inactive
Cc1cccc(-n2nc(CC#N)c(C#N)c2N)c1,outcome,[6],inactive
same,"fluorescence, percent of control (lower = inhibition)",[1],33.5%
same,"GTP binding, percent of control",[2],74.8%
same,outcome,[3],inactive
same,outcome,[5],inactive
O=C(Nc1nc(-c2ccc(S(=O)(=O)N3CCCC3)cc2)cs1)c1ccco1,outcome,[6],inactive
same,"fluorescence, percent of control (lower = inhibition)",[1],49.8%
same,"GTP binding, percent of control",[2],118%
same,outcome,[3],inactive
same,outcome,[5],inactive
NS(=O)(=O)c1ccc(N2N=C(c3ccccc3)CC2c2ccccc2)cc1 (stereo unspecified),outcome,[6],inactive
same,"GTP binding, percent of control",[2],68% and 97.6%
same,outcome,[3],inactive
same,"GTP binding signal, raw median fluorescence (lower = inhibition) (MCF (arbitrary fluorescence units))",[4],223 and 99.4
same,outcome,[5],inactive
O=C(NCc1cccs1)c1cccnc1C(=O)O,"GTP binding, percent of control",[2],84.2%
same,outcome,[3],inactive
same,"GTP binding signal, raw median fluorescence (lower = inhibition) (MCF (arbitrary fluorescence units))",[4],0
same,outcome,[5],inactive
Cc1cc(C)c(C)c(C(=O)c2ccccc2C(=O)O)c1C,"GTP binding, percent of control",[2],122%
same,outcome,[3],inactive
same,outcome,[5],inactive
COc1cccc(-n2nnnc2S(C)(=O)=O)c1,"fluorescence, percent of control (lower = inhibition)",[1],34%
same,"GTP binding, percent of control",[2],59.3%
same,outcome,[3],inactive
same,"GTP binding signal, raw median fluorescence (lower = inhibition) (MCF (arbitrary fluorescence units))",[4],157
same,outcome,[5],inactive
